# Experimental data as given in the supplement of paper PMC11417369.
# In all, about 25,000 sequences were measured (“ln(normalized median fluorescence intensity)”: median about 9.7, highest 2% from about 11 on). This is one part of a sample in which the highest values are shown more often than they occur.
# Test system: PfAP2-HC AP2 domain (GST-tagged)
# Assay: gcPBM binding intensity (ln(normalized median fluorescence intensity)); higher = stronger DNA binding
# Outline: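 Alexa488 anti-GST antibody, scanned at 488 nm, detected GST-tagged P. falciparum DNA-binding domains that had been expressed in E. coli and incubated for 1 h on an Agilent 4 × 180k array. The array carried primer-extended double-stranded 36-bp intergenic genomic probes and negative controls. Binding intensity is the highest Masliner-normalised natural-log median intensity across replicate spots of either orientation of each probe.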
row,Sequence,gcPBM binding intensity (ln)
1,CAAATACAGAAACACACACACATATACATATATATA [CACACA_site3498],10.4
2,AAAAAAAAAAAAAACACACACACACCCAAATATATA [CACACA_site1169],11.3
3,ACATCAAGCAGACACACACACACACCCACCCACCCA [CACACA_site8012],11.5
4,AATAAAAAAAAACGCACACACAAATATATTCCATTC [CACACA_site1224],10.4
5,TTAAGTCCGTTAACAGTGCATTTTTTCTTTTATGTA [GTGCAC_site9867],9.58
6,CACGCGCACCAACACACACACACACCCATATATATA [CACACA_site2204],11.1
7,AATGGAAAATTATTAACACACACATATAAATATATA [CACACA_site7899],10.1
8,TATATATATATATATACACACACACCCACCAAAGCG [CACACA_site7904],10.1
9,TTATTTATCAAAAAATGTACAAAAATATATAAACAA [XGTACX_site940],9.6
10,AATACAGACAGACACACACACAAAATAAAATACAAA [CACACA_site245],10.5
11,ACTGTACTATAAAATACACACATATAAATATAAATA [CACACA_site3009],9.99
12,AAAAAAAATATCTATGCATGTAATATTATGATATTG [TGCATGCA_site546],9.58
13,AACTCTTAGAATGACGGTACAGTATAATAGGTGAAC [XGTACX_site7163],9.69
14,ATTCTATATATATAAACACACAAATATTTTTATATA [CACACA_site1677],9.65
15,ATTTTGTGTAGTGATGCATGTTATATATATATTTGA [TGCATGCA_site422],9.83
16,AAATTACAAATACAAACACACAAATGTTTTTCATTC [CACACA_site3552],9.77
17,AAACTTGTAAGAAACACACACACACGCATATAAATA [CACACA_site6518],10.7
18,AATATAATATAATGCACACATAAAAAAAAAATCAAA [CACACA_site122],9.89
19,AAAGAAGGGAAACACACACACACACCCACAAAAAAA [CACACA_site3766],11.4
20,TAAAAAATATAAACTGCACACACACTAATAAAGAAA [CACACA_site8119],11.1
21,TATTATTTATATGATACACACGTACATATACACATA [CACACA_site9275],9.86
22,ATAATAAGGTTAAGCACACATATTACATATATAACT [CACACA_site3356],10
23,ATATTTTTTTATAAATGTACAAAAATAATATTGCAT [XGTACX_site7399],9.48
24,AAAAAAAAAAAAAAAAAAAAACACCCAAAAAAATAT [XGTACX_negctrl_site210],10.1
25,AAAAAAAAAAAAAAAAAAAAATATATATATATATAT [GTGCAC_negctrl_site426],9.47

row,Sequence,gcPBM binding intensity (ln)
1,GAAAAGTATAAAAAACGTACAAGTTTTATTTTCACA [XGTACX_site4604],9.58
2,TATTAGATATAATATATACACACCAACGAACGAAGA [CACACA_site1134],10.1
3,TACACCCATGGACACACACACACGCATAAAAAAAAA [CACACA_site4933],10.7
4,TACACCCATAGACACACACACACGCATAAAAAAAAA [CACACA_site8428],11.1
5,TTTTATGCATGTGAAGTGCAAAATAAAAAATAAAAT [GTGCAC_site9612],9.56
6,CTATTTCAGAAACACACACACACAAACAAACATATA [CACACA_site978],10.4
7,TATATTATTTATTAGACACACATTATTAATATATTT [CACACA_site1078],9.79
8,TTTTTTTTTCTCCATACACACTTGATAAAACTTTTT [CACACA_site4512],9.64
9,AAAAAAAATAATTTGCGTACATAAAAATTTATAGGA [XGTACX_site3016],9.58
10,TAATTTTTTAGACACACACACATATAAATATAAATA [CACACA_site6195],10.8
11,CATACATACAAACACACACACATATATATACATACA [CACACA_site852],11.4
12,CAACATTTGAGACACACACACATACAAACAAACAAA [CACACA_site7538],11.2
13,TTTTCTAAATATTATAGTACTCTTAATAATATTAAC [XGTACX_site4222],9.34
14,TTTCCAAATTGTTGACGGACACTCACGAATAGTTAT [XGTACX_site5720],9.63
15,AAACCGTGGGAGCACACACACACACGCGCACATATA [CACACA_site6288],10.5
16,CATAAATACAAATATACACACATATTTATATTTATA [CACACA_site7277],9.78
17,CAATATAAAAAACACACACACAAACATATATTTATA [CACACA_site3703],10.5
18,AAAAAAATAAATAAGACACACACAAAAAAAAAAAAA [CACACA_site8404],11
19,TTTTTTTTTTTTACATGTACTTATTTTAAATATAAA [XGTACX_site805],9.71
20,AATAATAGAAGCACCCACCCACCACCACCCACACAT [CACACA_negctrl_site1033],10.9
21,TACAATACCGTACAGGTGCAACTAGCCAAAAAAAAG,9.75
22,AATATATTTTAATACACACACACATATATATATATA [CACACA_site5969],10.4
23,AGCAACCCCCTAGCTACACACATATAGATATAAATA [CACACA_site6577],10.6
24,CGTAGCCACACTAACACACACAAATATACACAATCA [CACACA_site7379],10.7
25,CGCACCCACAGACACACACACACATATATATATATA [CACACA_site2202],11.4
